From PubChem BioAssay (NCATS) come the findings set out here.

Activity calls are given as the source filed them. How the calls were made is not given here.

For the assay the following is noted: Ebola virus entry assay, blue channel fluorescence.
`NC(=O)N1c2ccccc2CC(=O)c2ccccc21`: the compound was called inactive.
Turning to `O=C(CCCN1CCC(O)(c2ccc(Cl)cc2)CC1)c1ccc(F)cc1`, the AC50 is 10 µM (active).
Consider `CCCCc1nc(Cl)c(CO)n1Cc1ccc(-c2ccccc2-c2nn[nH]n2)cc1`, for which the compound was called inactive.
Consider `CC(C)NCC(O)COc1cccc2[nH]ccc12` (stereo unspecified), for which the AC50 was 39.8 µM (active).
As for `CC(C(=O)O)c1cccc(C(=O)c2ccccc2)c1` (stereo unspecified), the outcome was inactive.
Consider `CC(C)c1nc(CN(C)C(=O)N[C@H](C(=O)N[C@@H](Cc2ccccc2)C[C@H](O)[C@H](Cc2ccccc2)NC(=O)OCc2cncs2)C(C)C)cs1`, for which the call was inactive.
For the compound `CC1=C(C(=O)O)N2C(=O)[C@@H](NC(=O)[C@H](N)c3ccc(O)cc3)[C@H]2SC1`, the compound was classed as inactive.
In the case of `Cc1ccccc1C(=O)Nc1ccc(C(=O)N2CCCC(O)c3cc(Cl)ccc32)c(C)c1` (stereo unspecified), the half-maximal activity concentration (AC50) is 25.1 µM (active).
On to `Cc1[nH]cnc1CN1CCc2c(c3ccccc3n2C)C1=O`, for which the result was inactive.
Take `NC(=O)c1cn(Cc2c(F)cccc2F)nn1`: the compound was called inactive.
For `COc1ccc(OC)c(C(O)CNC(=O)CN)c1` (stereo unspecified), the outcome was inactive.
Same read-out and setting: the same measure for `NS(=O)(=O)c1cc2c(cc1Cl)NC=NS2(=O)=O`: “inactive”; for `O=C1CCC(N2C(=O)c3ccccc3C2=O)C(=O)N1` (stereo unspecified): “inactive”.
For `CNCCC(Oc1ccc(C(F)(F)F)cc1)c1ccccc1` (stereo unspecified), the AC50 is 8.91 µM (active).
For `CCOC(=O)c1ncn2c1CN(C)C(=O)c1cc(F)ccc1-2`, the compound was called inactive.
`CCN(CC)C(=S)SSC(=S)N(CC)CC`: the AC50 was 7.08 µM (active).
